Active and inactive are the calls of the source. Unless noted, no rule for the calls is given here.
How the values were obtained:
[1] = tested on: Wnt5a (protein binding on small-molecule microarray); experiment: Wnt5a binders on small-molecule microarray, primary screen, biophysical, 635/667 nm fluorescence (AID 1142); details: 635 nm fluorescence, higher = more signal;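 also: fluorescence read at 667 nm with signal to noise per printed feature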
[2] = cell viability in Huh7 cells, primary screen, cytotoxicity control for HCV replication inhibitor project, CellTiter-Glo luminescence, basal, 48 h (AID 1143); details: Huh7 HCV replicon, higher = more signal, called active from +8 up or from −8 down;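 also: Huh7 hepatoma cells carrying a hepatitis C replication reporter with no stimulus; test concentration not given here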
[3] = P. aeruginosa biofilm formation inhibitors, primary screen, PAO1 strain, BacTiter-Glo luminescence, LB-PBS (AID 1144); details: 12 h, higher = more signal
[4] = CREB reporter modulators without forskolin, primary screen, cell-based, PC12, CRE-LacZ reporter, unstimulated (AID 1145); details: no forskolin, luminescence, 4.5 h, higher = more signal, called active from +8 up or from −8 down
[5] = CREB reporter modulators under forskolin, primary screen, cell-based, PC12, CRE-LacZ reporter, forskolin-stimulated (AID 1146); details: luminescence, 4.5 h, higher = more signal, called active from +8 up or from −8 down;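 also: PC12 cells with 6xCRE LacZ reporter stimulated by forskolin 10 µM; beta-galactosidase reporter signal reflecting CREB driven transcription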
[6] = biological target: Streptavidin (Streptomyces avidinii) (UniProt P22629); experiment: streptavidin binders on small-molecule microarray, primary screen, artefact control for SMM compound annotation, biophysical, 635/667 nm fluorescence (AID 1147); details: streptavidin binding, higher = more signal;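 also: signal reflects streptavidin binding to arrayed compounds as a control protein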
Sequence of Streptavidin (Streptomyces avidinii) (P22629 whole entry, looked up): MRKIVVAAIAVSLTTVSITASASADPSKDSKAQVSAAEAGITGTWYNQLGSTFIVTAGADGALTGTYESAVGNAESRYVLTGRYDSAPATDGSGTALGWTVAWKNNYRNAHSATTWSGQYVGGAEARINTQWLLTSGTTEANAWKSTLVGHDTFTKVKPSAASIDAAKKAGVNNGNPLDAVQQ

[7] = small-molecule binders of probe aInhba, primary screen, biochemical, small-molecule microarray, 635/667 nm fluorescence (AID 1148); details: higher = more signal;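 also: score merges 667nm spot fluorescence with signal-to-noise for antibody binding to printed compounds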
Torsin-1A (Homo sapiens) [8] = biological target: Torsin-1A (Homo sapiens) (UniProt O14656); experiment: torsin A binders from cell lysate, primary screen, small-molecule microarray, wild-type, 635/667 nm (AID 1149); details: COS7 hTOR1A-WT lysate, 635 nm fluorescence, higher = more signal
Sequence of Torsin-1A (Homo sapiens) (O14656 whole entry, looked up): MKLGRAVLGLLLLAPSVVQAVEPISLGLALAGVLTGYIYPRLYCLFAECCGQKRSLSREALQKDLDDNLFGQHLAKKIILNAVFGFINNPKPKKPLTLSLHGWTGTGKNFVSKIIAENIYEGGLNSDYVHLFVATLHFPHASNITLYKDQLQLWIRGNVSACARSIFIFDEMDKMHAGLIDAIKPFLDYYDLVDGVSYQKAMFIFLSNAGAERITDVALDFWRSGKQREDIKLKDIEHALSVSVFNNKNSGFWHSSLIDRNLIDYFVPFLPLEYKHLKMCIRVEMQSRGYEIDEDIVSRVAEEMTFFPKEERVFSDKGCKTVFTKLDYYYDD

Torsin-1A (Homo sapiens) [9] = biological target: Torsin-1A (Homo sapiens) (UniProt O14656); experiment: small-molecule binders of mutant TOR1A in lysate, primary screen, cell lysate, small-molecule microarray, COS7 lysate, 635/667 nm fluorescence (AID 1150); details: COS7 hTOR1A mutant lysate, 635 nm fluorescence, higher = more signal;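 also: score pools 667 nm emission and signal to noise measuring lysate protein binding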
[10] = tested on: Sonic hedgehog protein (Shh); experiment: small-molecule binders of Shh protein, primary screen, biochemical, small-molecule microarray, 635/667 nm fluorescence (AID 1151); details: small-molecule microarray binding, 635 nm fluorescence; higher = more signal;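 also: Shh protein binding to compounds spotted on small-molecule microarray slides; score combines spot fluorescence intensity with signal-to-noise across triplicate slides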
[11] = E. coli DRC41 culture turbidity changes, primary screen, E. coli filamentation inducer project, strain DRC41, OD650, 48 h (AID 1152);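 also: E. coli MC1000 strain DRC41 lacking acrAB efflux pump and sulA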; details: E. coli DRC41 (acrAB sulA), higher = more signal, called active from +8 up or from −8 down
[12] = small-molecule binders of probe aLefty1, primary screen, biochemical, small-molecule microarray, 635/667 nm fluorescence (AID 1153); details: higher = more signal;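 also: score merges spot fluorescence with signal-to-noise ratio from the scanned slide images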
[13] = PSAC antagonists in infected red cells, primary screen, cell-based, P. falciparum Indochina, OD700, 1 h (AID 1154); details: P. falciparum Indochina infected RBC osmotic lysis, higher = more signal, called active from +8 up or from −8 down
[14] = PSAC antagonists in infected red cells, primary screen, cell-based, P. falciparum Indochina, OD700, 2 h (AID 1155);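 also: lysis reports solute entry through the parasite surface anion channel PSAC; channel blockers reduce lysis of infected cells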; details: P. falciparum Indochina infected erythrocytes, osmotic lysis OD700; higher = more signal, called active from +8 up or from −8 down
[15] = osmotic lysis modulators in infected erythrocytes, primary screen, PSAC antagonist project, cell-based, P. falciparum Indochina, OD700, 3 h (AID 1156); details: higher = more signal, called active from +8 up or from −8 down
[16] = PSAC antagonists in infected red cells, primary screen, cell-based, P. falciparum Indochina, OD700, 18 h (AID 1157); details: P. falciparum Indochina infected erythrocytes, osmotic lysis OD700, 18 h; higher = more signal, called active from +8 up or from −8 down
[17] = modulators of S6 phosphorylation in cells, primary screen, cell-based, A549, cytoblot, luminescence, serum-stimulated (AID 1158); details: A549 phospho-S6 cytoblot, 5 h, higher = more signal;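 also: serum-stimulated A549 lung adenocarcinoma cells; signal is phosphorylated S6 detected by cytoblot immunostaining with HRP secondary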
[18] = biological target: NADPH oxidase 2 (Homo sapiens) (UniProt P04839); experiment: NOX2-dependent H2O2 signal modulators, primary screen, NOX inhibitor project, cell-based, HEK293-NOX2, PMA-stimulated, Amplex Red fluorescence (AID 1159); details: 45 min, higher = more signal, called active from +8 up or from −8 down; also: test concentration not given here
Sequence of NADPH oxidase 2 (Homo sapiens) (P04839 whole entry, looked up): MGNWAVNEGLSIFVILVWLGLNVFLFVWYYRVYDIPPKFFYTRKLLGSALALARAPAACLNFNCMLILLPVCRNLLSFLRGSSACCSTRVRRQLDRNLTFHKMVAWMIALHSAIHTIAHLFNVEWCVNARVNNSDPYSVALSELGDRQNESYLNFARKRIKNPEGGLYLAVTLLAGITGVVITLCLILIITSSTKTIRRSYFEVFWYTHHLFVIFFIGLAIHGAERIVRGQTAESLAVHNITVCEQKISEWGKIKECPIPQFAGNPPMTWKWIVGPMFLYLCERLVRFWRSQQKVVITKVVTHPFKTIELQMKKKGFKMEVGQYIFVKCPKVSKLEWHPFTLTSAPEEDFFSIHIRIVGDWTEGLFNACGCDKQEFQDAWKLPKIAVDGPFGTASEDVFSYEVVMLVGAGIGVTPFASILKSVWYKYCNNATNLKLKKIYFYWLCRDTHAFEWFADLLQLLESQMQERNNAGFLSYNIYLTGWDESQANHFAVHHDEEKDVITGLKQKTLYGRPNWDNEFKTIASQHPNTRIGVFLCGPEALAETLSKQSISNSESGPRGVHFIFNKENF

[19] = biological target: NADPH oxidase 4 (Homo sapiens) (UniProt Q9NPH5); experiment: NOX4-dependent H2O2 signal modulators, primary screen, NOX inhibitor project, cell-based, HEK293-NOX4, tetracycline-induced, Amplex Red fluorescence (AID 1160); details: 45 min, higher = more signal, called active from +8 up or from −8 down
Sequence of NADPH oxidase 4 (Homo sapiens) (Q9NPH5 whole entry, looked up): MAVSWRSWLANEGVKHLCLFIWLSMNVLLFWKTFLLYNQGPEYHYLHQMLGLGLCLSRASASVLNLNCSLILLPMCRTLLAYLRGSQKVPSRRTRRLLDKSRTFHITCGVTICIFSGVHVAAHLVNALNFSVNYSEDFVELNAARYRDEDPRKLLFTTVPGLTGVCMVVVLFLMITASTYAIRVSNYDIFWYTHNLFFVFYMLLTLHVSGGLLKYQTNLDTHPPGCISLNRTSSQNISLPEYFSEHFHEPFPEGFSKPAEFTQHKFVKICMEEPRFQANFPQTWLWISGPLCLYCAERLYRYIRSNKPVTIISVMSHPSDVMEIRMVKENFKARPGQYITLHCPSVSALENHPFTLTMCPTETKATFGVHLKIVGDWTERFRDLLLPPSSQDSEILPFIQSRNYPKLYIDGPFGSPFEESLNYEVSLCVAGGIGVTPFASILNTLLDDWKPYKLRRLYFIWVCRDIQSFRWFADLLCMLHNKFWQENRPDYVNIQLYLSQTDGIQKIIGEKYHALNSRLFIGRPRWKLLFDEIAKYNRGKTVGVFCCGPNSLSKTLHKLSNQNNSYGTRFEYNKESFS

[20] = biological target: NADPH oxidase 5 (Homo sapiens) (UniProt Q96PH1); experiment: NOX5-dependent H2O2 signal modulators, primary screen, NOX inhibitor project, cell-based, HEK293-NOX5, Amplex Red fluorescence (AID 1161); details: HEK293-NOX5, ionomycin, 45 min, higher = more signal
Sequence of NADPH oxidase 5 (Homo sapiens) (Q96PH1 whole entry, looked up): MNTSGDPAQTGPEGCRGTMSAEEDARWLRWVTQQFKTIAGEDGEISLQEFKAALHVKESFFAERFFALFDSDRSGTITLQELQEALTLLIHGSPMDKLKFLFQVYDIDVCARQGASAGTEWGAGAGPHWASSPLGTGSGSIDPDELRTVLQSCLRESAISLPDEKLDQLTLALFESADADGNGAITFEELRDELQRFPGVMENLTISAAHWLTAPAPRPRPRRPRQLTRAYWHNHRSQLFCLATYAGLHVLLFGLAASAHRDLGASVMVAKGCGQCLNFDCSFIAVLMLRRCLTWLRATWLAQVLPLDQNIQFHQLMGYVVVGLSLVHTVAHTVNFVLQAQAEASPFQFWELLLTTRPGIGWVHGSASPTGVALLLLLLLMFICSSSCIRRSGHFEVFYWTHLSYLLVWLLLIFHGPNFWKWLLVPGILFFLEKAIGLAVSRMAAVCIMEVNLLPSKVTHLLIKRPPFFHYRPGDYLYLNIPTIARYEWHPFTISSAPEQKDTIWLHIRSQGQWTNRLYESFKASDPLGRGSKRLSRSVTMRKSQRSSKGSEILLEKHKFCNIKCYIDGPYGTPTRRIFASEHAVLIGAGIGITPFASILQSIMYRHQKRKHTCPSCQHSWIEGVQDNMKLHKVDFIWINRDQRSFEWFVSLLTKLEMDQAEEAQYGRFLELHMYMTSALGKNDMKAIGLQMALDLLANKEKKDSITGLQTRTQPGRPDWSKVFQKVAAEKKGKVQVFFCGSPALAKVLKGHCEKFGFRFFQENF

Structure (SMILES)	composite z-score [1]	z-score [2]	z-score [3]	z-score [4]	z-score [5]	composite z-score [6]	composite z-score [7]	composite z-score (Torsin-1A (Homo sapiens) [8])	composite z-score (Torsin-1A (Homo sapiens) [9])	composite z-score [10]	z-score [11]	composite z-score [12]	z-score [13]	z-score [14]	z-score [15]	z-score [16]	z-score [17]	z-score [18]	z-score [19]	z-score [20]
COCCOC(=O)N1C(=O)[C@@]2(c3cc(C#CC4=CCCCC4)ccc31)[C@H](c1ccc(O)cc1)N1[C@H](c3ccccc3)[C@H](c3ccccc3)OC(=O)[C@H]1[C@@H]2C(=O)N1CCCCCCC1	0.288	-3.42 (inactive)	-0.307 (inactive)	-1.01 (inactive)	-1.09 (inactive)	1.29	0.0818	0.588	0.594	1.76	1.65 (inactive)	1.49	-0.138 (inactive)	-0.321 (inactive)	-0.52 (inactive)	0.389 (inactive)	-0.137	1.06 (inactive)	0.325 (inactive)	1.53
O=C/C=C/c1ccc(/C=C/c2ccccc2)cc1	-0.378	-2.23 (inactive)	-0.0603 (inactive)	-0.141 (inactive)	-0.795 (inactive)	-0.0122	-0.128	-0.373	-0.479	0.609	2.42 (inactive)	0.25	3.87 (inactive)	-0.941 (inactive)	1.17 (inactive)	-1.73 (inactive)	0.972	0.825 (inactive)	-1.69 (inactive)	1.4
O=C1OCC=C[C@H]2OC34C=CCN(Cc5ccccc5)C(=O)[C@H]3N(CCO)C(=O)[C@@H]4[C@@H]12 (stereo not given in full)	-0.744	0.154 (inactive)	-0.992 (inactive)	-1.31 (inactive)	-0.773 (inactive)	-1.09	-0.307	-2.02	-0.768	-0.722	2.41 (inactive)	-0.0104	0.286 (inactive)	-0.44 (inactive)	-1.32 (inactive)	-1.34 (inactive)	0.262	1.53 (inactive)	1.18 (inactive)	1.75
CCOC(=O)C1=CC[C@@H](c2ccc(-c3ccc(OCc4ccccc4)cc3)c(OC)c2)N(S(=O)(=O)c2ccc(C)cc2)[C@H]1c1ccccc1	0.0858	-2.32 (inactive)	-1.05 (inactive)	-0.489 (inactive)	0.1 (inactive)	1.67	0.119	0.277	0.518	1.15	-0.0232 (inactive)	0.404	2.67 (inactive)	1.86 (inactive)	0.487 (inactive)	1.22 (inactive)	-0.533	1.31 (inactive)	0.643 (inactive)	0.429
O=C(NCc1ccccc1)[C@@]1(Cc2ccccc2)COC(c2ccc(OCCCO)cc2)=N1	0.369	-4.7 (inactive)	-0.607 (inactive)	-0.0157 (inactive)	-1.27 (inactive)	0.191	-0.0087	-0.0265	0.737	-0.587	-0.65 (inactive)	0.205	29.5 (active)	21.2 (active)	3.61 (inactive)	3.89 (inactive)	0.366	-3.55 (inactive)	-0.556 (inactive)	-2.81
O=C1C2C=CC(C(O)c3ccccc3)N(n3cnnc3)C2C(=O)N1Cc1ccccc1 (stereo not given)	0.068	0.455 (inactive)	-1.43 (inactive)	0.822 (inactive)	-0.5 (inactive)	0.266	0.241	0.148	-0.457	-0.189	-0.678 (inactive)	0.3	1.23 (inactive)	-0.137 (inactive)	-0.138 (inactive)	-1.55 (inactive)	0.591	0.569 (inactive)	-0.323 (inactive)	-0.324
CC(C)NC(=O)[C@@]1(Cc2ccccc2I)c2ccccc2C(=O)N(C2CCCCC2)[C@H]1c1ccc(CO)cc1	0.345	-3.83 (inactive)	-1.09 (inactive)	0.531 (inactive)	0.24 (inactive)	0.999	0.122	0.457	0.559	0.28	0.151 (inactive)	0.149	7.99 (inactive)	1.13 (inactive)	3.67 (inactive)	1.28 (inactive)	0.274	0.988 (inactive)	-1.77 (inactive)	-1.42
C=C(CCCC)/C(=C/C[C@@H](OC(=O)c1ccncc1)c1cccc(OCCO)c1)c1cc(C(=O)OC)ccc1OC	0.153	-1.36 (inactive)	-1.04 (inactive)	13.4 (active)	-1.47 (inactive)	0.788	0.0852	1.13	0.76	1.47	1.37 (inactive)	0.0371	21 (active)	3.89 (inactive)	2.48 (inactive)	1.26 (inactive)	-0.365	1.33 (inactive)	1.62 (inactive)	-0.975
COCCOC(=O)N1C(=O)[C@@]2(c3cc(C#CCC(C(=O)OC)C(=O)OC)ccc31)[C@H](c1ccccc1OCCO)N1[C@H](c3ccccc3)[C@H](c3ccccc3)OC(=O)[C@H]1[C@@H]2C(=O)N1CCCCCCC1	1.16	-1.66 (inactive)	-0.129 (inactive)	-0.329 (inactive)	0.0965 (inactive)	2.45	0.628	1.29	0.96	1.66	0.0371 (inactive)	2.43	0.998 (inactive)	1.01 (inactive)	0.259 (inactive)	0.508 (inactive)	0.0992	0.0483 (inactive)	0.309 (inactive)	1.52

From PubChem BioAssay
